Out of some 5,500 compounds screened, about 2,000 (36%) were called active. Another 18% or so got no clear call; they are omitted. Cut-off read from the data, not from the text of the source: active = normalized growth mostly below about 0.91 (no sharp cut-off); inconclusive = no clear call, values can overlap the other calls; inactive = mostly above about 0.92. Some of the results follow.
Test: chemical genetic growth profiling, strain panel (AID 1159580);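 note: tested at 20 µM; growth read once vehicle control cultures reached saturation at 30 °C; 1 = growth at the plate median or of vehicle wells; lower values mean less growth of the strain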
Conditions: S. cerevisiae deletion strains, growth OD
[1] = locus YDL101C, strain DUN1, hits give low values
[2] = locus YHR030C, strain SLT2, hits give low values
[3] = locus YHR079C, strain IRE1, hits give low values
[4] = locus YJL095W, strain BCK1, hits give low values
[5] = locus YJR066W, strain TOR1, hits give low values
[6] = locus YLR113W, strain HOG1, hits give low values
[7] = locus YNL183C, strain NPR1, hits give low values
[8] = locus YOR231W, strain MKK1, hits give low values
[9] = locus YPL256C, strain CLN2, hits give low values

Measured: normalized growth

O=C(NCc1ccc2c(c1)OCO2)c1cc2ccccc2s1
inactive: locus YDL028C, strain MPS1, hits give low values 0.9 | [1] 0.912 | locus YDR052C, strain DBF4, hits give low values 0.933 | locus YHR205W, strain SCH9, hits give low values 0.678 | locus YJL128C, strain PBS2, hits give low values 0.854
active: locus YAR019C, strain CDC15, hits give low values 0.858 | locus YBL105C, strain PKC1, hits give low values 0.867 | locus YBR135W, strain CKS1, hits give low values 0.87 | locus YBR136W, strain MEC1, hits give low values 0.866 | locus YBR160W, strain CDC28, hits give low values 0.873 | locus YDL017W, strain CDC7, hits give low values 0.877 | locus YDL108W, strain KIN28, hits give low values 0.888 | locus YDL132W, strain cdc53, hits give low values 0.851 | locus YDL214C, strain PRR2, hits give low values 0.58 | locus YDR054C, strain cdc34, hits give low values 0.648 | locus YDR226W, strain ADK1, hits give low values 0.874 | locus YDR477W, strain SNF1, hits give low values 0.422 | locus YER123W, strain YCK3, hits give low values 0.396 | locus YER133W, strain GLC7, hits give low values 0.298 | locus YFL009W, strain cdc4, hits give low values 0.858 | locus YFL029C, strain CAK1, hits give low values 0.852 | locus YFR003C, strain YPI1, hits give low values 0.872 | locus YFR019W, strain FAB1, hits give low values 0.625 | locus YFR028C, strain CDC14, hits give low values 0.864 | locus YGR040W, strain KSS1, hits give low values 0.459 | locus YGR052W, strain FMP48, hits give low values 0.406 | locus YGR092W, strain DBF2, hits give low values 0.3 | [2] 0.14 | [3] 0.178 | locus YHR082C, strain KSP1, hits give low values 0.571 | locus YIL147C, strain SLN1, hits give low values 0.871 | [4] 0.144 | locus YJL157C, strain FAR1, hits give low values 0.622 | locus YJR016C, strain ILV3, hits give low values 0.87 | locus YJR066W, strain TOR1 (second series), hits give low values 0.155 | [5] 0.432 | locus YKL048C, strain ELM1, hits give low values 0.443 | locus YKL067W, strain YNK1, hits give low values 0.675 | locus YKL101W, strain HSL1, hits give low values 0.573 | locus YKL193C, strain SDS22, hits give low values 0.882 | locus YKL203C, strain TOR2, hits give low values 0.258 | [6] 0.626 | locus YLR133W, strain CKI1, hits give low values 0.675 | locus YLR403W, strain SFP1, hits give low values 0.583 | locus YML070W, strain DAK1, hits give low values 0.54 | locus YMR001C, strain CDC5, hits give low values 0.837 | locus YMR205C, strain PFK2 (second series), hits give low values 0.692 | locus YMR277W, strain FCP1, hits give low values 0.829 | locus YNL006W, strain LST8, hits give low values 0.849 | locus YNL020C, strain ARK1, hits give low values 0.663 | locus YNL161W, strain CBK1, hits give low values 0.868 | [7] 0.322 | locus YNL207W, strain RIO2, hits give low values 0.822 | locus YNL222W, strain SSU72, hits give low values 0.853 | locus YNL307C, strain MCK1 (second series), hits give low values 0.205 | locus YOL078W, strain AVO1, hits give low values 0.842 | locus YOL136C, strain PFK27, hits give low values 0.429 | locus YOR061W, strain CKA2, hits give low values 0.589 | locus YOR119C, strain RIO1, hits give low values 0.273 | [8] 0.369 | locus YOR329C, strain SCD5, hits give low values 0.856 | locus YPL031C, strain PHO85, hits give low values 0.392 | locus YPL153C, strain RAD53, hits give low values 0.224 | locus YPL204W, strain HRR25, hits give low values 0.3 | locus YPL209C, strain IPL1, hits give low values 0.868 | [9] 0.558 | locus YPR025C, strain CCL1, hits give low values 0.863 | locus YPR106W, strain ISR1, hits give low values 0.882 | locus YPR111W, strain DBF20, hits give low values 0.868 | strain NNK1, hits give low values 0.835 | strain TSCII, hits give low values 0.799

CC(c1cc2ccccc2s1)N(O)C(N)=O (configuration not stated)
inactive: [2] 1.01 | [3] 0.964 | [4] 0.981 | [5] 0.941 | [6] 0.944 | [7] 0.892 | [8] 0.967 | [9] 0.976

O=C(O)C1c2ccccc2C(=O)N(Cc2ccc3c(c2)OCO3)C1c1cccnc1 (configuration not stated)
inactive: locus YAL013W, strain DEP1, hits give low values 1.02 | locus YBR229C, strain ROT2, hits give low values 1.01 | locus YCL061C, strain MRC1, hits give low values 0.994 | [1] 1.01 | locus YDL134C, strain PPH21, hits give low values 0.993 | locus YDR150W, strain NUM1, hits give low values 0.978 | locus YEL061C, strain CIN8, hits give low values 1.04 | locus YGR078C, strain PAC10, hits give low values 1.04 | [2] 1.05 | locus YHR087W, strain rtc3, hits give low values 1.01 | locus YJR043C, strain POL32, hits give low values 0.996 | locus YJR075W, strain HOC1, hits give low values 1.03 | locus YKL190W, strain CNB1, hits give low values 0.989 | locus YLR039C, strain RIC1, hits give low values 1.01 | locus YLR058C, strain SHM2 (second series), hits give low values 0.997 | locus YLR085C, strain ARP6, hits give low values 1.02 | locus YLR262C, strain YPT6, hits give low values 0.971 | locus YML094W, strain GIM5, hits give low values 1.04 | locus YMR219W, strain ESC1, hits give low values 1 | locus YMR263W, strain SAP30, hits give low values 1 | locus YNL128W, strain TEP1, hits give low values 0.993 | locus YNL153C, strain GIM3, hits give low values 1.01 | locus YNL298W, strain CLA4 (second series), hits give low values 1.04 | locus YNL322C, strain KRE1, hits give low values 1.02 | locus YNR030W, strain Alg12, hits give low values 1 | locus YPL055C, strain LGE1, hits give low values 1.03 | locus YPL241C, strain CIN2, hits give low values 0.971 | locus YPR135W, strain CTF4, hits give low values 0.982
